PubChem BioAssay (EPA / NIEHS)
Results filed as inconclusive are left out. The source made the active and inactive calls. Rule for the calls: active = hit-call score of the fitted dose curve at least 0.9, where 1 is the maximum; inconclusive = response in the unintended direction; inactive = score below 0.9.

Each compound was assayed against Estrogen receptor (Homo sapiens) + Estrogen receptor beta (Homo sapiens) (UniProt P03372+Q92731) (assay: OT_ER_ERaERb_1440: Odyssey Thera (OT) 24-hour HEK293T Protein-Complementation Assay for Estrogen Receptor-alpha/-beta Homodimer (AID 2283356);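 note: hits raise reporter fluorescence and both agonists and antagonists give an increase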).
Estrogen receptor (Homo sapiens) + Estrogen receptor beta (Homo sapiens), sequence (P03372 whole entry, looked up, the tested form may be a part): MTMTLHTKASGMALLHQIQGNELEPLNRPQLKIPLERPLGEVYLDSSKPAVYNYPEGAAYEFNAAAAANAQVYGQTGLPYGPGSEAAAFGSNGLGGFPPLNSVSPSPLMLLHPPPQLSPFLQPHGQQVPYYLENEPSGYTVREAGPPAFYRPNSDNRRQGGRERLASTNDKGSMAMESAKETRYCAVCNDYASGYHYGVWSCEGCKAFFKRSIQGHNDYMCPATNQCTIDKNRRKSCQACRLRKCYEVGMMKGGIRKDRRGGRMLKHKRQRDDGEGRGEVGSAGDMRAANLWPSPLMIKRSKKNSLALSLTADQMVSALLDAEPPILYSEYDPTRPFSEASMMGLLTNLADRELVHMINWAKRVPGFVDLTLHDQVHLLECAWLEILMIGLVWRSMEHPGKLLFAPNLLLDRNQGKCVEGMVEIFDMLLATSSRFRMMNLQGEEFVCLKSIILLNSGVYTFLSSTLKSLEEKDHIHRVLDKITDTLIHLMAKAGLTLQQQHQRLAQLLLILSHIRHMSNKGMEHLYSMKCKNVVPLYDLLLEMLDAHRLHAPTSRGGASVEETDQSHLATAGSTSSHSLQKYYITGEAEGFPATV
Estrogen receptor (Homo sapiens) + Estrogen receptor beta (Homo sapiens), sequence (Q92731 whole entry, looked up, the tested form may be a part): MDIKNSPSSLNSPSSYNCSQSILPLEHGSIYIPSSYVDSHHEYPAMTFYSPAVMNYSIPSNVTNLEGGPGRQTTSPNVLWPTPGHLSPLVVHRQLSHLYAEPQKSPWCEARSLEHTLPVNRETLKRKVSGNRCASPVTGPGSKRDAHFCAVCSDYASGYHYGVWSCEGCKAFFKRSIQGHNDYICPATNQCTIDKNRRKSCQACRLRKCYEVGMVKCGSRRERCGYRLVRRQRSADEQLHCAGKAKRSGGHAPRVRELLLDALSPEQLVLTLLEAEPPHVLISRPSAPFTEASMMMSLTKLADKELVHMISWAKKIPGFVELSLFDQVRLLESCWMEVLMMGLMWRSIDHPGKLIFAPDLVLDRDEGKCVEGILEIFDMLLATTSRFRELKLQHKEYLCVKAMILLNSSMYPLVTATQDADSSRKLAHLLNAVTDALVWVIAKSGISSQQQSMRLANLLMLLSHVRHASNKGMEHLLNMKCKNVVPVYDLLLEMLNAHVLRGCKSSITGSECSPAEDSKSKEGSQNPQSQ
Procedure: OT_ER_ERaERb_1440 is a cell-based assay that uses HEK293T, a human kidney cell line, with measurements taken at 24 hours after chemical dosing in a 384-well plate.OT_ER_ERaERb_1440 is one of one assay component(s) measured or calculated from the OT_ER_ERaERb_1440 assay. It is designed to make measurements of protein fragment complementation, a form of binding reporter, as detected with fluorescence intensity signals by Protein-fragment Complementation technology.Data from the assay component OT_ER_ERaERb_1440 was analyzed into 1 assay endpoint. This assay endpoint, OT_ER_ERaERb_1440, was analyzed in the positive analysis fitting direction relative to DMSO as the negative control and baseline of activity. Using a type of binding reporter, measures of receptor for gain-of-signal activity can be used to understand the binding at the pathway-level as they relate to the gene ESR1 and ESR2. Furthermore, this assay endpoint can be referred to as a primary readout, because the performed assay has only produced 1 assay endpoint. To generalize the intended target to other relatable targets, this assay endpoint is annotated to the nuclear receptor intended target family, where the subfamily is steroidal.
Protein-fragment complementation assay, or PCA, is a method for the identification and quantification of protein-protein interactions. In the PCA, the proteins of interest ("bait" and "prey") are each covalently linked to fragments of a third protein (e.g. DHFR, which acts as a "reporter"). Interaction between the bait and the prey proteins brings the fragments of the reporter protein in close proximity to allow them to form a functional reporter protein whose activity can be measured. The OT ER alpha / ER beta assay is a heterodimer PCA of the ligand binding domain (LBD) of ER alpha (amino acids 310-547) and human ER beta (amino acids 263-489) stably expressed in HEK293T cells. […] Fluorescent signal in the basal state of the assay is very low and is primarily punctuate and cytoplasmic. Modulation of this assay is quantified as an increase in mean fluorescence intensity in the nucleus (for agonists) or in the nucleus and cytoplasm (antagonists) relative to vehicle controls, and can be quantified on a high content imaging device or a laser scanning cytometer. The latter instrument is favored for this assay because of the rapid mode of data acquisition, the ability to acquire data from the entire cell population in a well (as opposed to a fraction of the well on the high content devices) and the larger dynamic range typically achieved with this instrument. To assess sensitivity of the ER alpha/ER beta LBD assay to ligand, cells were treated with the ER agonist 17- beta-estradiol (E2) in 10-point concentration- response format for 24 hours and monitored response on a laser scanning plate cytometer (Acumen eX3; TTP Lab Tech).

| SMILES | outcome | AC50 |
| --- | --- | --- |
| Cc1nc(-c2ccccn2)ncc1C(=O)Nn1cc(C)c2cc(F)ccc21 | inactive | – |
| OCc1ccccc1 | inactive | – |
| NNC(=O)c1ccncc1 | inactive | – |
| OC[C@H]1O[C@@](CO)(O[C@H]2O[C@H](CO)[C@@H](O)[C@H](O)[C@H]2O)[C@@H](O)[C@@H]1O | inactive | – |
| CNC(C)=O | inactive | – |
| Cc1ccc(S(=O)(=O)NC(=O)NN2CCCCCC2)cc1 | inactive | – |
| O=C(O)c1cccc(C[C@@H]2COc3ccc(OCc4nc5cc(F)ccc5s4)cc3[C@@H]2O)c1 | inactive | – |
| NC(=O)NN=Cc1ccc([N+](=O)[O-])o1 | inactive | – |
| CCCCC(CC)C(=O)OCCOCCOCCOC(=O)C(CC)CCCC (stereo not given) | inactive | – |
| COCc1nnc(-c2ccc[n+]([O-])c2)n1-c1c(Cl)c(Cl)cc2[nH]c(=O)c(=O)[nH]c12 | inactive | – |
| CCCCCCOC(=O)CC(CC(=O)OCCCCCC)(OC(=O)CCC)C(=O)OCCCCCC | inactive | – |
| CCCCCCCCCC | inactive | – |
| OCC(CO)(CO)CO | inactive | – |
| CC[C@H](C)C(=O)O[C@H]1C[C@H](O)C=C2C=C[C@H](C)[C@H](CC[C@@H](O)C[C@@H](O)CC(=O)O)[C@H]21 | inactive | – |
| CCCCCCCC1CCC(=O)O1 (stereo not given) | inactive | – |
| CCc1ccc(O)c(C(C)(C)C)c1 | inactive | – |
| O=S1(=O)CCCO1 | inactive | – |
| O=C(O)CO | inactive | – |
| OC[C@H]1O[C@@H]2O[C@H]3[C@H](O)[C@@H](O)[C@@H](O[C@H]4[C@H](O)[C@@H](O)[C@@H](O[C@H]5[C@H](O)[C@@H](O)[C@@H](O[C@H]6[C@H](O)[C@@H](O)[C@@H](O[C@H]7[C@H](O)[C@@H](O)[C@@H](O[C@H]1[C@H](O)[C@H]2O)O[C@@H]7CO)O[C@@H]6CO)O[C@@H]5CO)O[C@@H]4CO)O[C@@H]3CO | inactive | – |
| C=CCc1cc(S(=O)(=O)c2ccc(O)c(CC=C)c2)ccc1O | inactive | – |

| SMILES | outcome | AC50 |
| --- | --- | --- |
| NC(N)=O | inactive | – |
| CCOc1ccc2[nH]cc(C(=O)NCc3ccccc3)c(=O)c2n1 | inactive | – |
| O=C(O)[C@H](O)[C@@H](O)C(=O)O | inactive | – |
| CC(C)c1nnc2ccc(-c3ocnc3-c3cc(F)ccc3F)cn12 | inactive | – |
| CCCCCCCCCCCCCCO | inactive | – |
| OC(CCl)CCl | inactive | – |
| CCCCCCCCCCCCCCCCOS(=O)(=O)O | inactive | – |
| NC(=O)N1c2ccccc2C=Cc2ccccc21 | inactive | – |
| c1ccc2c(c1)-c1cccc3c1c-2cc1ccccc13 | inactive | – |
| O=C(NO)C1(NS(=O)(=O)c2ccc(Oc3ccc(F)cc3)cc2)CCOCC1 | inactive | – |
| CCc1cccc(CC)c1N | inactive | – |
| Cc1nccn1-c1ccc(Sc2cccc(C3(C(N)=O)CCOCC3)c2)cc1 | – | 20.9 µM (active) |
| CCCOc1ccc(S(=O)(=O)N2CCN(CC)CC2)cc1-c1nc2c(CC)n(Cc3ccccn3)nc2c(=O)[nH]1 | inactive | – |
| CC(C)CC(C)O (stereo not given) | inactive | – |
| CCCCN1C(=O)[C@@H]([C@H](O)C2CCCCC2)NC(=O)C12CCN(Cc1ccc(Oc3ccc(C(=O)O)cc3)cc1)CC2 | inactive | – |
| OCCOCCOCCO | inactive | – |
| CCCCCCCC/C=C\CCCCCCCC(=O)OC[C@@H](O)[C@H]1OC[C@H](O)[C@H]1O | inactive | – |
| NC(=O)N(O)[C@@H]1COc2cc(OCc3ccccc3)ccc21 | inactive | – |
| CCN(CC)C(=S)SSC(=S)N(CC)CC | – | 12 µM (active) |
| Cc1cccc(O)c1C | inactive | – |
